# Reference: the supplement of paper PMC6555819
# Key:
# Test in all cases: PBM binding z-score (relative to random genomic background probes); higher = stronger binding; sequences stand for … in GC…GCGATTGACAGCGTAGAATGAAGG
# [1] = test system: FXR:RXRa (NR concentration 270 nM, RXRa partner concentration 90 nM)
# Summary of the method: (§1)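 On custom Agilent 4×180K arrays, double-stranded probes with 34-nt variable regions carried direct-repeat seeds, single-nucleotide variants, half-site ablations or random human genomic background. Ligand-free nuclear receptor dimers were applied for 1 h, and binding was read with antibodies against each partner (one per run). Binding z-scores come from regression-normalized fluorescence, with the random background probes as reference.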
# [2] = test system: LXRa:RXRa (NR concentration 270 nM, RXRa partner concentration 90 nM)
# Summary of the method: as §1
# [3] = test system: LXRa homodimer (NR concentration 270 nM)
# Summary of the method: as §1
# [4] = test system: LXRb:RXRa (NR concentration 270 nM, RXRa partner concentration 90 nM)
# Summary of the method: as §1
# [5] = test system: LXRb homodimer (NR concentration 270 nM)
# Summary of the method: as §1
# [6] = test system: PPARa:RXRa (NR concentration 270 nM, RXRa partner concentration 90 nM)
# Summary of the method: as §1
# [7] = test system: PPARg:RXRa (NR concentration 180 nM, RXRa partner concentration 90 nM)
# Summary of the method: as §1
# [8] = test system: PPARg:RXRa 270nM:90nM, anti-RXR (NR concentration 270 nM, RXRa partner concentration 90 nM)
# Summary of the method: as §1
# [9] = test system: PPARg:RXRa 30nM:10nM, anti-RXR (NR concentration 30 nM, RXRa partner concentration 10 nM)
# Summary of the method: as §1
# [10] = test system: PPARg:RXRa 90nM:30nM, anti-RXR (NR concentration 90 nM, RXRa partner concentration 30 nM)
# Summary of the method: as §1
# [11] = test system: PPARg:RXRa DBDmut IVT, anti-RXR (DBD mutation: RXRa K156A/R161A, NR concentration 270 nM, RXRa partner concentration 90 nM)
# Summary of the method: as §1
# [12] = test system: PPARg:RXRa IVT, anti-PPARg (NR concentration 270 nM, RXRa partner concentration 90 nM)
# Summary of the method: as §1
# [13] = test system: PPARg DBDmut:RXRa IVT, anti-PPARg (DBD mutation: PPARg1 K132A/R137A, NR concentration 270 nM, RXRa partner concentration 90 nM)
# Summary of the method: as §1
# [14] = test system: PPARg DBDmut IVT, anti-PPARg (DBD mutation: PPARg1 K132A/R137A, NR concentration 270 nM)
# Summary of the method: as §1
# [15] = test system: PPARg homodimer (NR concentration 180 nM)
# Summary of the method: as §1
# [16] = test system: PXR:RXRa (NR concentration 270 nM, RXRa partner concentration 90 nM)
# Summary of the method: as §1
# [17] = test system: PXR homodimer (NR concentration 270 nM)
# Summary of the method: as §1
# [18] = test system: RARa:RXR (NR concentration 270 nM, RXRa partner concentration 90 nM)
# Summary of the method: as §1
# [19] = test system: RARa homodimer (NR concentration 270 nM)
# Summary of the method: as §1
# [20] = test system: RARb:RXRa (NR concentration 270 nM, RXRa partner concentration 90 nM)
# Summary of the method: as §1
Sequence,PBM binding z-score [1],PBM binding z-score [2],PBM binding z-score [3],PBM binding z-score [4],PBM binding z-score [5],PBM binding z-score [6],PBM binding z-score [7],PBM binding z-score [8],PBM binding z-score [9],PBM binding z-score [10],PBM binding z-score [11],PBM binding z-score [12],PBM binding z-score [13],PBM binding z-score [14],PBM binding z-score [15],PBM binding z-score [16],PBM binding z-score [17],PBM binding z-score [18],PBM binding z-score [19],PBM binding z-score [20]
GGAACGAGGGCATTCGAGTTGATAGCGTGGCGAT,1.41,1.5,-0.572,-0.00424,-0.698,1.35,0.634,0.67,-0.488,0.214,3.44,2.02,-0.574,-0.961,0.0421,3.71,1.79,0.221,-0.388,1.85
TCTTGTAGATCAAAGGATAAGAAAGCCGAAGCCT,0.762,0.274,-0.116,-0.287,-0.528,0.671,1.13,3.36,3.43,3.38,1.75,0.245,0.639,-0.158,0.25,-0.0029,-0.483,-0.193,0.315,-0.125
GCTAGTTGGTCAGTAAAAGGTCACAGACCGGTCG,3.72,4.57,4.2,4.1,0.607,5.07,3.41,4.95,2.71,4.5,1.25,3.03,-0.272,0.44,3.83,4.92,1.24,6.32,1.97,4.51
TTACCAAGTTGAAGGTCGTTGATCCCTCTGTAGA,2.26,2.28,0.241,1.56,-0.05,1.59,0.598,2.48,1.36,2.27,0.297,0.442,0.321,-0.391,0.828,1.59,0.298,1.21,0.00913,1.15
ATATGTAGGTTATCGGGTCATTAAGTTTGCGCAT,3,2.85,1.77,2.95,1.02,5,7.09,6.08,3.81,5.71,7.51,7.55,2.77,2.29,2.72,4.08,9.55,3.8,1.51,2.62
TCAGACAGGTGAAGGTACCTCAGGTACGCAGTCG,0.559,0.611,-0.182,0.0572,-0.29,1.13,0.642,1.8,3.41,2.54,1.89,0.885,0.0512,-0.186,0.265,0.248,-0.155,0.888,-0.298,0.914
ATATGTAGGTTATAGGGTCATTCAGTTTGCGCAT,4.47,4.26,2.22,3.98,1.38,5.36,7.99,7.04,5.54,7.25,7.51,7.16,2.03,1.57,3.17,4.88,8.92,5.18,1.96,3.19
TCATATAGGCAAACAGGTGAAAGTCCGTAAGTTA,0.489,0.602,-0.0652,0.614,-0.318,1.33,0.726,2.34,3.4,2.91,2.62,1.42,0.461,0.241,0.782,0.517,0.177,0.939,0.994,0.119
TATAGCAGGCCAGAGGGTCACTCAAGAGGTACGG,1.02,1.2,-0.173,1.21,-0.338,2.59,2.56,3.15,1.56,3.12,-0.0119,1.41,0.475,-0.0534,1.11,1.73,-0.392,2.46,-0.269,2.09
GCCACTGGGGCATCAGCAGGTTACCATAACTTAA,-0.242,-0.416,-0.158,0.103,-1.12,1.28,1.72,1.82,0.184,0.914,4.53,4.92,-0.157,-0.59,0.0359,-0.0612,-0.589,0.475,-0.576,0.955
CCGACTGGGGCATAAGGTTCCCATAAGCCAGCCC,-0.429,-0.436,-0.915,-0.62,-1.28,0.156,0.836,1.45,-0.116,1.19,1.82,2,-1.14,-1.53,-0.0208,-0.582,-0.205,-0.563,0.262,0.252
ACTAGCAGGCCAAGGGTCAATCAAGATTAGTCCG,3.02,2.94,0.134,2.96,-0.379,4.64,8.14,7.68,6.29,8.3,1.29,3.74,-0.502,-0.4,1.86,3.34,-0.202,4.28,-0.127,3.33
CCGACTGGGGCAATGGTTACCATACTCAGTACGA,-0.281,-0.63,-0.543,-0.411,-1.1,0.901,2.88,3.63,1.72,3.63,3.21,3.14,-0.545,-0.357,0.166,-0.648,-0.201,-0.309,-0.393,0.161
TCATATAGGTAATACCGGTGAAAGTCGGCATCTA,0.519,0.637,0.169,0.726,0.0983,1.44,0.698,2.2,4.02,3.31,3.57,2.28,0.77,0.786,0.599,0.488,0.00655,1.01,0.792,0.224
